Screen size: about 5,500 compounds; about 2,000 (36%) were called active. Roughly 18% stayed inconclusive and do not appear here. Cut-off read from the data, not from the text of the source: active = normalized growth mostly below about 0.91 (no sharp cut-off); inconclusive = no clear call, values can overlap the other calls; inactive = mostly above about 0.92. The list shows a part of the results.
Assay: chemical genetic growth profiling, strain panel (AID 1159580);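 note: tested at 20 µM; growth read once vehicle control cultures reached saturation at 30 °C; 1 = growth at the plate median or of vehicle wells; lower values mean less growth of the strain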
Conditions: growth OD

Measured: normalized growth

CC(NCCc1ccc(O)cc1)C(O)c1ccc(O)cc1 (centres undefined)
inactive: S. cerevisiae deletion strains, locus YJR043C, strain POL32, stronger effect = lower value 0.992 | S. cerevisiae deletion strains, locus YJR066W, strain TOR1, stronger effect = lower value 0.948 | S. cerevisiae deletion strains, locus YKL009W, strain mrt4, stronger effect = lower value 0.977 | S. cerevisiae deletion strains, locus YKL068W, stronger effect = lower value 0.985 | S. cerevisiae deletion strains, locus YKL085W, strain MDH1 (second series), stronger effect = lower value 0.984 | S. cerevisiae deletion strains, locus YKL085W, strain MDH1, stronger effect = lower value 0.984 | S. cerevisiae deletion strains, locus YKL160W, strain elf1, stronger effect = lower value 0.966 | S. cerevisiae deletion strains, locus YKL190W, strain CNB1, stronger effect = lower value 0.998 | S. cerevisiae deletion strains, locus YKR001C, strain vps1, stronger effect = lower value 0.987 | S. cerevisiae deletion strains, locus YKR026C, strain gcn3, stronger effect = lower value 0.985 | S. cerevisiae deletion strains, locus YKR091W, strain srl3, stronger effect = lower value 0.985 | S. cerevisiae deletion strains, locus YLL001W, strain dnm1, stronger effect = lower value 0.981 | S. cerevisiae deletion strains, locus YLL026W, stronger effect = lower value 0.999 | S. cerevisiae deletion strains, locus YLL041C, strain sdh2, stronger effect = lower value 0.983 | S. cerevisiae deletion strains, locus YLR027C, strain aat2, stronger effect = lower value 0.983 | S. cerevisiae deletion strains, locus YLR039C, strain RIC1, stronger effect = lower value 1.02 | S. cerevisiae deletion strains, locus YLR058C, strain SHM2, stronger effect = lower value 0.988 | S. cerevisiae deletion strains, locus YLR102C, strain apc9, stronger effect = lower value 0.98 | S. cerevisiae deletion strains, locus YLR113W, strain HOG1, stronger effect = lower value 1.01 | S. cerevisiae deletion strains, locus YLR221C, strain rsa3, stronger effect = lower value 1.03 | S. cerevisiae deletion strains, locus YLR258W, strain gsy2, stronger effect = lower value 0.954 | S. cerevisiae deletion strains, locus YLR262C, strain YPT6 (second series), stronger effect = lower value 0.993 | S. cerevisiae deletion strains, locus YLR262C, strain YPT6, stronger effect = lower value 0.977 | S. cerevisiae deletion strains, locus YLR268W, strain sec22, stronger effect = lower value 0.975 | S. cerevisiae deletion strains, locus YLR320W, strain mms22, stronger effect = lower value 0.987 | S. cerevisiae deletion strains, locus YLR330W, strain CHS5, stronger effect = lower value 0.987 | S. cerevisiae deletion strains, locus YLR342W, strain FKS1 (second series), stronger effect = lower value 0.984 | S. cerevisiae deletion strains, locus YLR342W, strain FKS1, stronger effect = lower value 0.974 | S. cerevisiae deletion strains, locus YLR357W, strain rsc2, stronger effect = lower value 0.916 | S. cerevisiae deletion strains, locus YLR370C, strain arc18, stronger effect = lower value 0.95 | S. cerevisiae deletion strains, locus YLR371W, strain rom2, stronger effect = lower value 0.975 | S. cerevisiae deletion strains, locus YLR384C, strain iki3, stronger effect = lower value 0.975 | S. cerevisiae deletion strains, locus YLR418C, strain cdc73, stronger effect = lower value 0.969 | S. cerevisiae deletion strains, locus YML016C, strain PPZ1, stronger effect = lower value 0.986 | S. cerevisiae deletion strains, locus YML032C, strain rad52, stronger effect = lower value 0.976 | S. cerevisiae deletion strains, locus YML120C, strain ndi1, stronger effect = lower value 1.02 | S. cerevisiae deletion strains, locus YML124C, strain tub3, stronger effect = lower value 0.99 | S. cerevisiae deletion strains, locus YMR058W, strain fet3, stronger effect = lower value 0.988 | S. cerevisiae deletion strains, locus YMR078C, strain ctf18, stronger effect = lower value 0.986 | S. cerevisiae deletion strains, locus YMR125W, strain sto1, stronger effect = lower value 0.98 | S. cerevisiae deletion strains, locus YMR129W, stronger effect = lower value 1.01 | S. cerevisiae deletion strains, locus YMR205C, strain PFK2, stronger effect = lower value 1 | S. cerevisiae deletion strains, locus YMR223W, strain ubp8, stronger effect = lower value 0.976 | S. cerevisiae deletion strains, locus YMR231W, strain pep5, stronger effect = lower value 0.997 | S. cerevisiae deletion strains, locus YMR307W, strain GAS1, stronger effect = lower value 0.891 | S. cerevisiae deletion strains, locus YNL067W, strain RPL9B, stronger effect = lower value 1.01 | S. cerevisiae deletion strains, locus YNL071W, strain lat1, stronger effect = lower value 0.993 | S. cerevisiae deletion strains, locus YNL128W, strain TEP1, stronger effect = lower value 0.962 | S. cerevisiae deletion strains, locus YNL183C, strain NPR1, stronger effect = lower value 0.959 | S. cerevisiae deletion strains, locus YNL209W, strain ssb2, stronger effect = lower value 0.961 | S. cerevisiae deletion strains, locus YNL233W, strain BNI4, stronger effect = lower value 1 | S. cerevisiae deletion strains, locus YNL248C, strain rpa49, stronger effect = lower value 0.921 | S. cerevisiae deletion strains, locus YNL250W, strain rad50, stronger effect = lower value 0.974 | S. cerevisiae deletion strains, locus YNL271C, strain bni1, stronger effect = lower value 0.973 | S. cerevisiae deletion strains, locus YNL298W, strain CLA4, stronger effect = lower value 0.981 | S. cerevisiae deletion strains, locus YNL307C, strain MCK1, stronger effect = lower value 0.987 | S. cerevisiae deletion strains, locus YNL322C, strain KRE1 (second series), stronger effect = lower value 0.985 | S. cerevisiae deletion strains, locus YNR049C, strain mso1, stronger effect = lower value 0.977 | S. cerevisiae deletion strains, locus YNR052C, strain pop2, stronger effect = lower value 0.985 | S. cerevisiae deletion strains, locus YOL006C, strain TOP1, stronger effect = lower value 1.02 | S. cerevisiae deletion strains, locus YOL012C, strain htz1 0.994 | S. cerevisiae deletion strains, locus YOL147C, strain pex11, stronger effect = lower value 0.983 | S. cerevisiae deletion strains, locus YOR001W, strain rrp6, stronger effect = lower value 1.03 | S. cerevisiae deletion strains, locus YOR061W, strain CKA2, stronger effect = lower value 0.984 | S. cerevisiae deletion strains, locus YOR069W, strain VPS5, stronger effect = lower value 0.99 | S. cerevisiae deletion strains, locus YOR070C, strain gyp1, stronger effect = lower value 0.976 | S. cerevisiae deletion strains, locus YOR080W, strain dia2, stronger effect = lower value 0.977 | S. cerevisiae deletion strains, locus YOR083W, strain WHI5, stronger effect = lower value 0.935 | S. cerevisiae deletion strains, locus YOR106W, strain vam3, stronger effect = lower value 0.99 | S. cerevisiae deletion strains, locus YOR136W, strain idh2, stronger effect = lower value 0.993 | S. cerevisiae deletion strains, locus YOR144C, strain elg1, stronger effect = lower value 0.987 | S. cerevisiae deletion strains, locus YOR184W, strain ser1, stronger effect = lower value 0.978 | S. cerevisiae deletion strains, locus YOR231W, strain MKK1, stronger effect = lower value 1 | S. cerevisiae deletion strains, locus YOR265W, strain rbl2, stronger effect = lower value 0.985 | S. cerevisiae deletion strains, locus YOR270C, strain vph1, stronger effect = lower value 1.01 | S. cerevisiae deletion strains, locus YOR290C, strain snf2, stronger effect = lower value 0.912 | S. cerevisiae deletion strains, locus YOR316C, strain cot1, stronger effect = lower value 0.984 | S. cerevisiae deletion strains, locus YPL051W, strain arl3, stronger effect = lower value 0.978 | S. cerevisiae deletion strains, locus YPL078C, strain atp4, stronger effect = lower value 0.946 | S. cerevisiae deletion strains, locus YPL106C, strain sse1, stronger effect = lower value 0.969 | S. cerevisiae deletion strains, locus YPL240C, strain hsp82, stronger effect = lower value 0.995 | S. cerevisiae deletion strains, locus YPL241C, strain CIN2, stronger effect = lower value 0.992 | S. cerevisiae deletion strains, locus YPL256C, strain CLN2, stronger effect = lower value 1.01 | S. cerevisiae deletion strains, locus YPR119W, strain clb2, stronger effect = lower value 0.986 | S. cerevisiae deletion strains, locus YPR141C, strain kar3, stronger effect = lower value 0.969 | S. cerevisiae deletion strains, locus YPR163C, strain tif3, stronger effect = lower value 0.982 | S. cerevisiae deletion strains, locus YPR167C, strain met16, stronger effect = lower value 0.972 | S. cerevisiae deletion strains, strain wtn01, stronger effect = lower value 0.976 | S. cerevisiae strains, strain wild type, stronger effect = lower value 0.989

Reference: PubChem BioAssay AID1159580 (chemical genetic matrix, 2015)
